The record followed here is PubChem BioAssay AID651813 (National Center for Advancing Translational Sciences (NCATS), 2012).

Screen size: about 2,100 compounds; about 1,100 (52%) were called active. Another 27% or so got no clear call; they are omitted. So high a share suggests a set chosen from earlier hits. This is one part of the list. Values without a mark were called inactive. The call rests on the fitted dose curve; in most records, active means well fitted inhibition curve with a large enough effect; inconclusive means small, poorly fitted or top-dose-only effect; inactive means no such curve, though single readings can be large or run the other way.
Potency means the concentration at half of the fitted maximal effect.

DNA dC->dU-editing enzyme APOBEC-3G (Homo sapiens), sequence (Q9HC16 whole entry, looked up): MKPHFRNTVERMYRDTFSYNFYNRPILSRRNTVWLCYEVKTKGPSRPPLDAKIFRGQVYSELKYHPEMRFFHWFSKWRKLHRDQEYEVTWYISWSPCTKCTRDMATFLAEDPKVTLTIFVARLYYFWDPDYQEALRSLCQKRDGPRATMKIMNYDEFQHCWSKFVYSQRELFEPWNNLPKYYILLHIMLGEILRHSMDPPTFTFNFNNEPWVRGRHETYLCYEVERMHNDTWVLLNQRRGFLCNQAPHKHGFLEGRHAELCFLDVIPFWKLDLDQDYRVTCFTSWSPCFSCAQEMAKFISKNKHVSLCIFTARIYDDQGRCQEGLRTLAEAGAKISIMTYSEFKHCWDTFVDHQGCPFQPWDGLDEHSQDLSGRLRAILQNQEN

In the test the target is DNA dC->dU-editing enzyme APOBEC-3G (Homo sapiens) (UniProt Q9HC16). Nature of the test: qHTS for inhibitors of Vif-A3G interactions: Cherry picks counterscreen.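 Further: hits raise yellow fluorescence by blocking Vif-driven A3G-eYFP degradation; nearly all actives have a fitted effect of over 70% in size.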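 On max response: max response given as percent of control signal.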 The note with it: HeLa A3G-eYFP + Vif (tagged APOBEC3G with the HIV-1 protein that degrades it), eYFP fluorescence, 24 h. The gist of the method:
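HeLa cells stably expressing A3G-eYFP and Vif were treated for 24 h at 37 deg C with compounds at several concentrations; yellow fluorescence (Ex 488 nm, Em 500-530 nm) read by Acumen Explorer, MG132 as positive control.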
For orientation: qHTS replaces the single test concentration by a dilution series.
Consider `COc1ccc2nc3ccccc3nc2c1NC(=O)c1ccc(Cl)cc1`, for which the Potency is 18.4 µM (active).
With `c1ccc2[nH]c(NN=C3CCCCCC3)nc2c1`, the max response was 0.674%.
`CCOC(=O)N1CCN(/C=C(\C#N)c2nc3ccccc3s2)CC1`: the Potency was 23.1 µM (active).
The same measure, in the same setting: next, `N#C/C(=C\c1ccc(N2CCOCC2)o1)C(=O)NC1CCCCC1`: 17.7 µM (active).
Take `CCCN1C=CC(=CC=C(C#N)C#N)C=C1`: the Potency was 9.94 µM (active).
Take `COc1ccc(-c2cc(NC=O)c3ncc(-c4ccc(OC)c(OC)c4)n3c2)cc1OC`: the Potency was 5.59 µM (active).
On the same count and under the same terms, next, `CCc1ccc2nc(SCC(=O)Nc3ccccc3N3CCOCC3)c(C#N)cc2c1`: 1.64 µM (active); `COc1ccc(/C=C(/C(=O)c2cccs2)N2C=CC=CC2=C(C#N)C#N)cc1`: 15.8 µM (active).
On the same count and under the same terms, next, `COc1ccc(S(=O)(=O)NN(C)c2nc(C(F)(F)F)nc3ccccc23)cc1`: 7.04 µM (active).
Same read-out and setting: next, `CN(Cc1cnn(Cc2ccccc2)c1)C(=O)c1cccc(S(=O)(=O)N2CCOCC2)c1`: 11.2 µM (active); `CNc1ccc(/C=C/c2ccnc3ccccc23)cc1`: 16.4 µM (active).
Take `COc1ccccc1-c1cc(C(=O)NN)[nH]n1`: the max response was 14.5%.
With `Cc1cccc(N2CCN(C(=O)c3cccc(N4CCCC4=O)c3)C(C)C2)c1` (configuration not stated), the Potency was 14 µM (active).
The same measure, in the same setting: next, `CC1(C)CCN2CCC(C)(C)c3c(O)ccc1c32`: 5.59 µM (active); `COc1c(-c2ccc(O)c(O)c2)oc2cc(O)cc(O)c2c1=O`: 7.9 µM (active).
As for `C=CCn1c(O)c(N=NC(=O)CNC(=O)c2ccco2)c2ccccc21`, the Potency was 12.5 µM (active).
Still for that read-out and setting: next, `CN(C)S(=O)(=O)c1ccc2c(c1)/C(=C/c1cc3c([nH]1)CCCC3)C(=O)N2`: 2.8 µM (active).
Same read-out and setting: next, `COc1ccc2c(c1)c(C(=O)N/N=C/c1ccc(Cl)cc1)c(C)n2C`: 12.5 µM (active).
On the same count and under the same terms, next, `Cc1ccc2[nH]cc(/C=C/c3cc[n+](C)cc3)c2c1`: 1.4 µM (active).
As for `COc1ccc(C(=O)/C=C2/c3ccccc3CC(C)(C)N2C)cc1`, the Potency is 12.5 µM (active).
On to `Nc1[nH]c2cc([N+](=O)[O-])ccc2c1-c1ccccn1`, for which the Potency is 4.61 µM (active).
As to `CC(=O)Nc1cccc(-c2ccnc3c2CC(C)(C(=O)NCc2ccccc2)O3)c1` (configuration not stated), the Potency is 1.4 µM (active).
Take `CC1C/C(=C/c2cccs2)C(=O)/C(=C/c2cccs2)C1` (configuration not stated): the max response was 14.5%.
On the same count and under the same terms, next, `O=S(=O)([N-]c1nc2ccccc2nc1-[n+]1ccc(-c2ccncc2)cc1)c1ccccc1`: 5.45%.
Turning to `C=C(C)CNC(=S)N/N=C1\CCCCc2ccccc21`, the max response was -14.6%.
Regarding `CC(C)(C)c1ccc(Cn2c(=O)cnc3ccccc32)cc1`, the max response is 3.64%.
With `N#C/C(=C\c1cccc(O)c1)c1nc2ccccc2o1`, the Potency was 7.04 µM (active).
Still for that read-out and setting: next, `Cc1c(/C=N\NC(=O)c2cc3ccccc3o2)c2ccccc2n1C`: 3.96 µM (active).
As for `CN(C)c1ccc(/C=C/c2nc3ccccc3c(=O)n2CCO)cc1`, the Potency was 20.6 µM (active).
With `COc1ccc(NC(=O)c2cccc3ccccc23)cc1`, the Potency was 15.8 µM (active).
Still for that read-out and setting: next, `COC(=O)C1C2CC3c4[nH]c5cc(OC)ccc5c4CCN3CC2CC(OC(=O)CC(C)=O)C1OC` (configuration not stated): 20.6 µM (active).
For the compound `CC(NC(=S)Nc1cccc(C(F)(F)F)c1)C(C)(C)C` (configuration not stated), the max response is 21.6%.
With `COc1ccc(S(=O)(=O)Nc2cccc(-c3ccc4nncn4n3)c2)cc1F`, the Potency is 4.44 µM (active).
For the compound `COc1cc(C=C2C(=O)c3ccccc3C2=O)cc(OC)c1OC`, the max response is -6.19%.
With `COc1ccc2nc(SCC(C)=O)c(C#N)cc2c1`, the Potency is 3.66 µM (active).
Turning to `CCOc1ccc(NC(=O)Cn2c(=O)n(Cc3ccc(C(=O)NCc4ccc(C)cc4)cc3)c(=O)c3ccccc32)cc1`, the Potency was 13 µM (active).
Still for that read-out and setting: next, `C[C@H]1CN([C@@H](C)CO)C(=O)Cc2cc(NC(=O)CCC(F)(F)F)ccc2O[C@H]1CN(C)S(=O)(=O)c1ccc(F)cc1`: 7.9 µM (active); `CCCCN(CCCC)c1ccc(/C=C/c2ccnc3ccccc23)cc1`: 16.4 µM (active).
Consider `Cc1ccc2ccc3cc(C(=O)Nc4ccc(C)c(F)c4)nc3c2[nH]1`, for which the max response is -25.1%.
For `CCOC(=O)COn1c(=O)c(-c2ccc(Br)cc2)[n+]([O-])c2ccccc21`, the max response is 4.24%.
Consider `COc1ccc(-n2nnnc2-c2cccc(OC)c2)cc1`, for which the Potency is 1.98 µM (active).
Regarding `CCOc1ccc(CN2C(=O)c3ccccc3Sc3ccc(C(=O)O)cc32)cc1`, the Potency was 4.61 µM (active).
The same measure, in the same setting: next, `Cc1cc(/C=C2\SC(=S)N(C)C2=O)c(C)n1-c1ccc(O)cc1`: 20.6 µM (active).
With `COCc1ccc(O)c2ncccc12`, the max response was 15.6%.
Take `Cc1cc(NC(=O)COC(=O)c2ccc(S(=O)(=O)N3CCCc4ccccc43)cc2)no1`: the Potency was 4.44 µM (active).
As for `Cc1ccc(/C=N/NC(=O)c2ccc3ccccc3c2)s1`, the Potency was 1.58 µM (active).
In the case of `CN1C(=O)C(O)(C2COC(C)(C)CC2=O)c2cc(Br)ccc21` (configuration not stated), the max response is -0.606%.
In the case of `COc1cccc(C2CC(c3ccccc3)=NN2S(=O)(=O)c2ccc(C)cc2)c1OC` (configuration not stated), the Potency is 18.4 µM (active).
Take `O=C(Nc1nc(-c2ccccn2)cs1)C1CCCC1`: the max response was -16.3%.
On to `CCCOc1ccc(N)cc1N`, for which the max response was -27.6%.
Take `Nc1c(C(=O)c2ccccc2)sc2snc(SCC(=O)c3ccccc3)c12`: the Potency is 14 µM (active).
As for `Cc1cc(=O)oc2cc(OCC(=O)N3c4ccccc4CC3C)ccc12` (configuration not stated), the Potency is 4.44 µM (active).
For `O=C1/C(=C/c2c[nH]c3ccccc23)CCC/C1=C\c1c[nH]c2ccccc12`, the Potency is 20.6 µM (active).
Still for that read-out and setting: next, `CC1=Nc2ccc(C)cc2/C1=C/c1c(N)n2oc(C)cc2nc1=O`: 16.4 µM (active); `CC1(C(=O)NCc2ccco2)Cc2c(-c3cccc(C(N)=O)c3)ccnc2O1` (configuration not stated): 7.04 µM (active).
As for `O=C1/C(=C\c2cc([N+](=O)[O-])ccc2O)SC(=S)N1Cc1ccc(Cl)cc1`, the Potency was 18.4 µM (active).
Same read-out and setting: next, `O=C(N/N=C/c1ccc(Cl)cc1)c1cc(-c2cccnc2)nc2ccccc12`: 2.5 µM (active).
As for `O=C(N/N=C/c1ccc(Cl)cc1)c1cc2c(s1)-c1ccccc1CC2`, the Potency was 7.04 µM (active).
Regarding `Cc1cc(/C=C/c2ccnc3ccccc23)ccc1N`, the Potency was 18.4 µM (active).
Still for that read-out and setting: next, `COc1ccc(Cl)cc1NC(=O)CN(C)CC(=O)Nc1ccccc1N1CCOCC1`: 1.58 µM (active).
Same read-out and setting: next, `COc1cccc(C(=O)c2sc3nc(-c4ccccc4)cc(C(F)(F)F)c3c2N)c1`: 0.92 µM (active).
Turning to `CC1(C(=O)NCc2ccccc2)Cc2c(-c3ccc(C(N)=O)cc3)ccnc2O1` (configuration not stated), the Potency was 6.27 µM (active).
